# Screens deposited in PubChem BioAssay by National Center for Advancing Translational Sciences (NCATS).
# HT1080NT lethal: qHTS for induction of synthetic lethality in tumor cells producing 2HG: qHTS for the HT-1080-NT fibrosarcoma cell line; Potency, µM (titrated, usually from 46.1 µM), for the others: at the highest dose activity, negative = less viability, actives largely listed as cytotoxic; actives 1.6% (n = 360,000); AID 686970, 2013; HT-1080-NT fibrosarcoma viability, CellTiter-Glo ATP luminescence, 48 h;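 note: NT is the 2HG producing partner of a matched IDH1 knockdown line; 0% = DMSO-treated cells and -100% = media-only wells without cells; nearly all actives have a fitted effect of over 55% in size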
#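 HT-1080-NT; 750 cells/well; 5% FBS RPMI; 48 h compound, 37 degrees C; CellTiter-Glo luminescence; curve fitting and curve-class assignment.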
# KB-V1 MDR tox: qHTS assay for MDR1-selective chemotherapeutics: Primary screen using the drug-selected MDR subline cells KB-V1 | Potency, µM (doses to about 46.1 µM), usual class: cytotoxic | KB-V1 MDR cells viability, CellTiter-Glo, 72 h | actives 3.4% (n = 400,000); note: nearly all actives have a fitted effect of over 60% in size
#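 Compound-treated KB-V1 multidrug-resistant cells, 72 h, 37 degrees C; viability by CellTiter-Glo. Fitted qHTS curves give the values.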
# KB-3-1 tox: qHTS assay for MDR1-selective chemotherapeutics: Primary screen using the parental adenocarcinoma cell KB-3-1; KB-3-1 viability, CellTiter-Glo ATP luminescence, 72 h; Potency, µM (series often up to 46.1 µM), most hits filed as cytotoxic; actives 1.4% (n = 400,000); AID 1347075, 2019; note: nearly all actives have a fitted effect of over 60% in size
#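 Parental KB-3-1 adenocarcinoma cells in phenol-red-free DMEM with 10% FBS were pin-treated with compounds at several concentrations, incubated 72 h at 37 °C, and viability read by CellTiter-Glo luminescence; concentration-effect curves were fitted after normalization.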
# HT1080 IDH1KD tx: qHTS for induction of synthetic lethality in tumor cells producing 2HG: qHTS for the HT-1080-IDH1KD cell line | HT-1080 IDH1 knockdown viability, ATP luminescence, 48 h | Potency, µM (doses to about 46.1 µM), inactives show top-dose activity, negative = toxicity, most hits filed as cytotoxic | actives 2% (n = 360,000);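 note: 0% = DMSO wells and -100% = cell-free medium wells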
#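 Viability of IDH1-knockdown HT-1080 fibrosarcoma cells was assessed by CellTiter-Glo after 48 h at 37 °C with titrated compound; concentration-effect curves were classified by fit quality and response size.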
# DT40 TDP1 CPT: qHTS for Inhibitors of human tyrosyl-DNA phosphodiesterase 1 (TDP1): qHTS in cells in presence of CPT; chicken DT40 Tdp1-/-;hTDP1 cells + 20 nM CPT, ATP luminescence, 48 h; Potency, µM (doses to about 46.2 µM), inactives show at the highest dose activity change, negative = growth inhibition, usual class: inhibitors; actives 12% (n = 420,000); note: nearly all actives have a fitted effect of over 55% in size
#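 Cell growth measured by CellTiter-Glo luminescence after a minimum 48 h, 37 C compound exposure with 20 nM CPT in Tdp1-knockout DT40 cells stably expressing hTDP1, seeded 400/well; qHTS titration format.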
# DT40 TDP1 no CPT: qHTS for Inhibitors of human tyrosyl-DNA phosphodiesterase 1 (TDP1): qHTS in cells in absence of CPT. AID 686978, 2013. actives 15% (n = 420,000). Potency, µM (series often up to 46.2 µM), for inactives: top-dose activity change, negative = growth inhibition, hits mostly inhibitors. DT40 Tdp1-/- hTDP1 cells, no CPT, ATP luminescence, 48 h; note: nearly all actives have a fitted effect of over 55% in size
#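 A cellular qHTS used chicken DT40 cells lacking endogenous Tdp1 but carrying stably transfected human TDP1. Compounds were applied without camptothecin, and cell growth kinetics were judged by ATP-dependent luminescence after ≥48 hr.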
# An asterisk follows results filed as active; i = inactive; u = inconclusive; x = no result given; ! = not confirmed by another sample; [ ] = remark or other dose. A selection: hits, their analogues and other compounds. The true share with any hit is near 19%. Calls come from the whole dose curve; as a rule, active = well fitted curve in the direction sought with a large enough effect; inconclusive = small, poorly fitted or top-dose-only effect, or another doubt; inactive = no such curve, though single readings can be large; an effect the other way counts as inactive or inconclusive. Unless noted, % is set by controls: 0 for no effect and ±100 for the full control effect; potency is the fitted concentration of half-maximal effect.
SMILES,HT1080NT lethal,KB-V1 MDR tox,KB-3-1 tox,HT1080 IDH1KD tx,DT40 TDP1 CPT,DT40 TDP1 no CPT
CSCCC(c1nnnn1-c1ccc2c(c1)OCCO2)N1CCC2(CC1)C(=O)NCN2c1ccccc1 (stereo not given),-25%,i,i,u,u,u
CC1CC[C@@]2(NC1)O[C@@H]1C[C@H]3C4CC=C5C[C@@H](O)CC[C@]5(C)C4CC[C@]3(C)[C@H]1[C@@H]2C (stereo not given in full),x,x,x,x,12%,-24%
O=C(CNC(=O)c1ccccc1Cl)Nc1ccc(Br)cc1C(=O)c1ccccc1,-17%,u,i,-20%,18µM*,18µM*
COC(=O)C1=C(c2ccc3ccccc3c2)C[C@@H]2CC[C@H]1N2C(=O)NCc1ccc(F)cc1,u,i,u,u,u,16µM*
COc1cc(/C=C(/C)[N+](=O)[O-])ccc1OCc1ccccc1Cl,8.2µM*,u,u,5.8µM*,3.3µM*,2.9µM*
CC(=O)N(C)CC#CCN1CCCC(CO)C1 (stereo not given),x,i,i,x,x,x
Cc1ccc(NP(=O)(Oc2ccccc2F)Oc2ccccc2F)cc1C,-11%,u,i,-30%,u,u
CC(C)COP(=O)(c1ccc(N(C)C)cc1)C(O)c1ccc(Br)cc1 (stereo not given),16%,i,i,16%,u,-26%
COc1ccc(-n2nnnc2C(CCc2ccccc2)N2CCC(n3c(=O)[nH]c4ccccc43)CC2)cc1 (stereo not given),16µM*,u,u,13µM*,u,23µM*
Cc1nn(C(C)(C)C)c(C)c1/C=N/OC(=O)Nc1ccc(Cl)cc1,-19%,i,i,-4%,u,u
CCOc1ccc(-c2cc(C(=O)N3CCC4(CC3)OCCO4)c3ccccc3n2)cc1,1%,i,i,10%,5.2µM*,u
C#CCCC[C@@H]1OC(=O)CNC(=O)C([C@@H](C)CC)NC(=O)[C@@H]2CCCN2C(=O)C([C@@H](C)CC)OC(=O)[C@H](Cc2ccccc2)N(C)C(=O)[C@H](C(C)C)NC(=O)C1(C)C (stereo not given in full),u,i,i,u,13µM*,21µM*
O.O.O.O=C([O-])C(O)C(O)C(=O)[O-].O=C([O-])C(O)C(O)C(=O)[O-].[K+].[K+].[Sb].[Sb] (stereo not given),x,x,x,x,-9%,-29%
Cc1cccc(NC(=O)CSc2ccc(-c3ccco3)nn2)c1,-2%,i,i,-2%,u,29µM*
O=C(c1ccc(Cl)cc1)C1CCCN(Cc2cccc3cccnc23)C1 (stereo not given),-30%,i,i,u,23µM*,16µM*
CCCCCCCCN1C(=O)[C@H](CC(=O)N2CCCCC2)C[C@@]2(C(=O)OCC)CCCC=C12,u,u,u,u,7.3µM*,5.8µM*
CCCCCCOc1ccc(CN2CCN(CC)CC2)cc1,u,u,i,u,u,23µM*
CCOC(=O)CNC(=O)N1Cc2cc(-c3ccc(OC)cc3)ccc2-n2nncc2C1,3%,i,i,3%,-18%,-21%
COCCN1C(=NCCCOC(C)C)N[C@@H](c2ccccc2)C(C(=O)OC)=C1C,-8%,i,i,-3%,u,u
Cc1nnc(N2CCC(C(=O)NCc3ccc(N(C)C)cc3)CC2)c2nn(-c3ccccc3)c(C)c12,x,i,i,x,u,u
COc1cc(/C=C/c2nc3ccccc3c(=O)n2-c2ccc(Br)c(C)c2)ccc1O,x,u,u,x,21µM*,16µM*
C[C@@H]1CN([C@H](C)CO)C(=O)c2cc(/C=C/c3ccccc3)cnc2O[C@H]1CN(C)C(=O)NC1CCCCC1,-3%,u,i,-10%,u,u
COc1ccc(-n2c(/C=C/c3ccc(O)c(OC)c3)nc3ccccc3c2=O)cc1,u,i,i,u,21µM*,26µM*
Cc1cc(C=O)c(C)n1C1CC1,12%,i,i,29%,0%,1%
COCCOC(=O)c1c(N)n(Cc2ccccc2)c2nc3ccccc3nc12,-25%,i,i,-23%,u,u
SMILES,HT1080NT lethal,KB-V1 MDR tox,KB-3-1 tox,HT1080 IDH1KD tx,DT40 TDP1 CPT,DT40 TDP1 no CPT
COC(=O)C1=C(c2cccc(OCc3ccccc3)c2)C[C@@H]2CC[C@H]1N2C(=O)NCc1cccc(OC)c1,-4%,u,u,-5%,23µM*,15µM*
C=CCN1C(=O)/C(=C/c2cccs2)C(=O)NC1=S,u,i,i,u,16µM*,15µM*
COc1cc2c(cc1OC)-c1c(O)c(OC)cc3c1[C@H](C2)N(C)CC3,x,x,x,x,u,24µM*
Cc1cccc(C)c1-n1nnnc1C(CCc1ccccc1)N1CCC(n2c(=O)[nH]c3ccccc32)CC1 (stereo not given),13%,u,u,15%,5.8µM*,5.8µM*
O=C1NC(=S)NC(=O)C1=Cc1ccc2c(c1)CCN2CCCCl,7%,i,i,9%,u,15µM*
Cc1ccc(NC(=O)C2CCN(C(=O)c3cnn(-c4ccccc4)c3-n3cccc3)CC2)cc1Cl,x,u,u,x,u,13µM*
CCOC(=O)c1c(C)[nH]c(C)c1S(=O)(=O)N1CCC(C(=O)N2CCN(c3ccc(Cl)cc3)CC2)CC1,x,u,i,x,u,u
CCc1ccc(-n2nc(C)c3c2NC(=O)CSC3c2ccc(C(=O)OC)cc2)cc1 (stereo not given),x,i,i,x,15µM*,13µM*
Cc1ccc(C(=O)Nc2nc3ccccc3n2CCN2CCCC2)cc1,u,i,u,-5%,15µM*,13µM*
O=C(O)C(Cc1cnc[nH]1)NS(=O)(=O)c1ccc(Br)cc1 (stereo not given),u,i,i,17%,8%,0%
C/C(=N\Nc1cccc2ccccc12)c1c(O)n(Cc2ccccc2)c(=O)[nH]c1=O,1%,i,i,-8%,16µM*,21µM*
CCCCCCC(C)OC(=O)COc1ccc(Cl)cc1Cl (stereo not given),x,x,x,x,18%,15%
NC(Cc1ccc(F)cc1)c1csc(Nc2ccccn2)n1 (stereo not given),u,u,i,23µM*,u,16µM*
C[C@@H]1CN([C@H](C)CO)C(=O)CCCn2cc(nn2)CO[C@H]1CN(C)C(=O)Oc1ccc2ccccc2c1,-4%,i,i,-2%,-26%,-3%
